This is a sample that favours compounds with a hit; in the whole collection about 2.8% have one here.
PI5P4K alpha inh: blocks human PI5P4K alpha kinase activity | max response, % | PI5P4Kalpha enzyme, ADP-Glo luminescence, 60 min; hits give low values | 330,000 tested, 1.2% active; active means max response of -50% or lower; inconclusive means between -30% and -50%; inactive means -30% or higher; further: value at the top dose of about 77 µM
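Human PI5P4Kalpha with substrate in 0.038 M HEPES pH 7.4, 0.28 mM EGTA, 0.1% CHAPS, 5% DMSO; reaction started with 5 microM ATP (final), 60 min at room temperature. ADP formed read by ADP-Glo luminescence.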
WRN inhibitor: blocks human WRN helicase; Q14191; WRN helicase unwinding, fluorescent forked duplex, kinetic; Potency, µM (titrated, usually from 114 µM), hits mostly inhibitors; 360,000 tested, 0.46% active; AID 651768; further: nearly all actives have a fitted effect of over 55% in size
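Kinetic fluorescence helicase assay: unwinding of a quenched forked DNA duplex (100 nM final) with 2 mM ATP final raises red fluorescence (525/598 nm). Compounds sat 15 min at room temperature with 20 nM WRN beforehand.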
POLH inh: blocks human DNA polymerase eta activity. 390,000 tested, 1.2% active. AID 588591. recombinant Pol eta, fluorescent DNA replication assay. Potency, µM (doses to about 114 µM), actives largely listed as inhibitors
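Pol eta (10 nM) was preincubated with compounds for 15 min at room temperature, after which fluorescent replication substrate (50 nM final) was added to start the reaction. Fluorescence was read kinetically at 0 and 10 min.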
Pol kappa inh: DNA polymerase kappa (human) inhibition; Potency, µM (highest dose often 107 µM), actives largely listed as inhibitors; AID 588579; 400,000 tested, 0.53% active; Q9UBT6; purified Pol kappa, fluorescent DNA synthesis assay, 10 min
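Inhibition of 10 nM Pol kappa is measured by a fluorescent read-out at 0 and 10 min following addition of 50 nM substrate (final), with a 15-min room-temperature compound preincubation.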
POLB inh: DNA polymerase beta (human) inhibition; Pol beta primer extension/strand displacement, fluorescence kinetic; AID 485314; P06746; 340,000 tested, 1.3% active; Potency, µM (series often up to 114 µM), hits mostly inhibitors
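Preincubation: enzyme (10 nM) with compound, 15 min, RT. Reaction: substrate added to 50 nM final. Reads: 0 and 10 min. Analysis: normalized, Hill fit.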
Pol iota inh: blocks human DNA polymerase iota activity | Pol iota fluorescent replication assay, 10 min | Potency, µM (highest dose often 115 µM), most hits filed as inhibitors | 390,000 tested, 1% active | AID 588590
Target sequence (Q9UNA4 whole entry, looked up): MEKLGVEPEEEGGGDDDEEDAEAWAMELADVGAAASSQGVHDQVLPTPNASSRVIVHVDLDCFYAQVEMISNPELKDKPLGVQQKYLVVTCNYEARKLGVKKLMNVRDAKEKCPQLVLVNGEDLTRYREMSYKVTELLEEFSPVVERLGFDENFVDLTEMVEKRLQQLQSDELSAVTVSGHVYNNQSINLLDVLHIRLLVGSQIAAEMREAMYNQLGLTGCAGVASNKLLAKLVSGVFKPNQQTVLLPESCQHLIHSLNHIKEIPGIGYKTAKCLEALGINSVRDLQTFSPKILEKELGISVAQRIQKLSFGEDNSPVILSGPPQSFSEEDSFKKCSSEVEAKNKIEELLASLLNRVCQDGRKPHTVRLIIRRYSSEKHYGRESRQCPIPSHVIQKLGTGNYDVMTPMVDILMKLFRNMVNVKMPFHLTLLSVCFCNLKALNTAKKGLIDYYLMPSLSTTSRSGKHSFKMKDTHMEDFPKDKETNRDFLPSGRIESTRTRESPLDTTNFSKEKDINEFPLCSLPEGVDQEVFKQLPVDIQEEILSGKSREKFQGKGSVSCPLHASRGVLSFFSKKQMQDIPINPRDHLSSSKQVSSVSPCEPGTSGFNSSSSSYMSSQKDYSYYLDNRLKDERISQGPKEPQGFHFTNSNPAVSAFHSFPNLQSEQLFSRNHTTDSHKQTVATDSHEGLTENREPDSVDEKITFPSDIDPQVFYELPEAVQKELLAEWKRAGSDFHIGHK
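Fluorescent replication assay read twice, at 0 min and 10 min after adding 50 nM (final) substrate. Enzyme (10 nM) and compounds were first incubated 15 min at room temperature; enzyme-free buffer wells were negative controls.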
Hits are given with their value; – = inactive; ? = inconclusive; · = not tested or not shown; ! = repeats disagree; [ ] = dose if it differs, or a comment. Unless noted, the call rests on the fitted dose curve; in most records, active means well fitted curve in the direction sought with a large enough effect; inconclusive means small, poorly fitted or top-dose-only effect, or another doubt; inactive means no such curve, though single readings can be large; an effect the other way counts as inactive or inconclusive.

SMILES | PI5P4K alpha inh | WRN inhibitor | POLH inh | Pol kappa inh | POLB inh | Pol iota inh
COc1cc2nc(NC3CCN(Cc4ccccc4)CC3)nc(N3CCCN(C)CC3)c2cc1OC | · | · | · | – | · | –
S=c1[nH]nc(Nc2cccc(Cl)c2)s1 | -55 | – | – | – | – | –
CCN(C(=O)c1nn(-c2ccc(C)cc2)c(=O)c2c1c1ccccc1n2C)c1ccc(F)cc1 | · | · | · | – | – | –
Cc1ccc(S(=O)(=O)N2CCCC2CNC(=O)C(=O)NCc2ccc3c(c2)OCO3)cc1 (stereo unspecified) | – | – | – | · | · | ·
CC(C)=CC[C@@H](O)C1=CC(=O)c2c(O)ccc(O)c2C1=O | · | · | · | 0.89µM | · | ·
COc1ccc(Cc2nc3ccc(C(=O)NC(C)c4cn(C)nc4C)cc3o2)cc1 (stereo unspecified) | – | – | – | – | – | –
Cc1c(C#N)c(O)[nH]c(=O)c1N=Nc1ccc(Br)cc1C(=O)O | -59 | – | ? | – | – | –
CCN=c1scc(C)n1/N=C/c1cc(Br)c(O)c(Br)c1 | ? | –[11.6 µM] | ? | – | ? | –
Cc1noc(NS(=O)(=O)c2ccc(NC(=O)C(Cl)(Cl)Cl)cc2)c1C | – | – | – | – | – | –
CCOC(=O)c1ccccc1NC(=O)NCc1cccn1Cc1ccc(F)cc1 | · | · | – | – | – | –
Cc1cc(C)c(NC(=O)C(=O)NCCc2csc(-c3ccc(F)cc3)n2)c(C)c1 | · | · | – | – | – | –
COc1ccc(S(=O)(=O)Nc2ccc(O)c3ccccc23)cc1 | – | 79µM | – | – | – | 20µM
O=[N+]([O-])c1ccccc1S(=O)(=O)N1CCSCC1 | – | – | 89.1µM | – | · | –
CCN(Cc1ccccc1)c1ccc(/C=C/c2nccc3ccccc23)cc1 | · | · | · | – | · | –
CN1C=C/C(=C\c2cc[n+](C)c3ccccc23)c2ccccc21 | – | 39.8µM | – | – | ? | –
Cc1ccc(S(=O)(=O)N2CCN(c3nc(-c4cccs4)nc4ccccc34)CC2)c(C)c1 | · | · | · | – | · | –
COc1cc(NC(=O)CCCN2C(=O)CCn3nc(-c4cn(C)c5ccccc45)cc32)cc(OC)c1 | · | · | – | – | – | –
O=C(NNc1cccc(Cl)n1)c1ccccc1CC[N+](=O)[O-] | -78 | ? | – | – | – | –
O=C(Nc1ccc(Cl)cn1)c1cc2c(s1)-c1ccccc1OC2 | – | – | – | – | – | –
Nc1sc2c(c1C(=O)NC1CCS(=O)(=O)C1)CCC2 (stereo unspecified) | – | – | 18µM | – | – | ?
CC(=O)N(c1ccccc1C)C1CCCC1 | – | – | – | – | – | –
Cn1c(=O)[nH]c(=O)c2c1nc1n2CCN1c1ccccc1 | · | · | – | ? | – | 79µM
CCc1cccc2sc(N(CCCN3CCOCC3)C(=O)CS(=O)(=O)c3ccccc3)nc12 | – | – | – | – | · | 89µM
Clc1ccc(CSc2nnc(-c3cccnc3)n2Cc2ccco2)c(Cl)c1 | ? | – | ? | – | 50µM | –
COc1ccc(C(CNC(=O)C(CCSC)NC(=O)c2ccccc2OC)N2CCCCC2)cc1 (stereo unspecified) | – | – | – | – | – | –
SMILES | PI5P4K alpha inh | WRN inhibitor | POLH inh | Pol kappa inh | POLB inh | Pol iota inh
N#Cc1ccc(CSc2nnc(NC(=O)C3CC(=O)N(c4ccc5c(c4)OCCO5)C3)s2)cc1 (stereo unspecified) | – | – | – | – | 8.9µM | –
Cc1ccc(S(=O)(=O)NNc2ccccc2)c(C)c1 | ? | 50µM | – | – | ? | –
Cc1nn(-c2ccccc2)c(Cl)c1/C=N/Nc1nncc(=O)[nH]1 | – | – | – | – | – | –
Cc1cccc(NC(=O)CC2SC(=O)N(c3ccccc3)C2=O)c1 (stereo unspecified) | – | 100µM | – | – | – | –
CCN(CC)CCC(c1ccc(N(C)C)cc1)c1c(O)cc(OC)cc1OC (stereo unspecified) | – | – | – | – | – | –
N#CC1=C2SCN(C3CCCCC3)CN2C(=O)CC1c1c(F)cccc1Cl (stereo unspecified) | · | · | ? | – | – | ?
Cn1c2ccccc2n2c(=O)cc(-c3ccccc3)c(C#N)c12 | – | ? | – | – | 45µM | –
COc1ccc(NC(=O)Cn2c(=O)n(Cc3ccc4c(c3)OCO4)c(=O)c3ccc(C(=O)NC4CCCCC4)cc32)cc1 | · | · | – | – | – | –
O=[N+]([O-])c1ccc2[nH]c(=S)[nH]c2c1 | – | – | – | – | · | –
CC[N+](CC)(CC)c1ccc(/C=C/c2ccnc3ccccc23)cc1 | · | · | · | 45µM | · | ?
O=S(=O)(c1ccccc1C(F)(F)F)N1CCN(c2nc(-c3ccccc3)nc3ccccc23)CC1 | · | · | · | – | · | –
COc1cc(/C=C2\SC(N)=NC2=O)cc(Cl)c1O | -76 | – | – | – | – | –
N#C/C(=C\c1c(Oc2ccc(F)cc2)nc2ccccn2c1=O)c1nc2ccccc2s1 | · | · | – | ? | ? | 20µM
O=C(NCCc1ccc(Cl)cc1)c1cc2c(s1)-c1ccccc1OC2 | · | · | – | ? | 35µM | 89µM
CCCCCCCC[n+]1cccc(C(=O)N(CC)CC)c1 | – | – | – | – | – | –
CC(C)CN(C(=O)C1CC1)c1c(N)n(Cc2ccccc2)c(=O)[nH]c1=O | – | – | – | – | · | –
CCCOc1ccc(N2CC(C(=O)Nc3cccc(Cl)c3Cl)CC2=O)cc1 (stereo unspecified) | · | · | – | – | – | –
CC(=O)Nc1cccc(NC(=O)CSc2ccc(-c3sc(-c4ccccc4)nc3C)nn2)c1 | · | · | – | ? | 5.62µM | ?
Cc1ccc(CNC(=O)Cn2c(=O)n(-c3cccc(Cl)c3)c(=O)c3sc4ccccc4c32)cc1 | · | · | – | – | – | –
O=C1CC(/C=C/c2ccco2)=Nc2ccccc2N1 | -73 | – | – | – | ? | ?
CCN(CC)c1nc2c(c(=O)[nH]c(=O)n2C)n1CCCc1ccccc1 | – | – | – | – | – | –
Cc1ccc(-c2cc(-c3ccc(Cl)cc3)c(C#N)c(N)n2)o1 | -93 | – | – | – | – | –
Cn1ccc(C(=O)Nc2sc3c(c2C#N)CCC3)n1 | – | –[11.6 µM] | 79µM | – | – | ?

Screening results (PubChem BioAssay)
